Assay outcomes deposited in PubChem BioAssay by National Center for Advancing Translational Sciences (NCATS).
The full list was thinned out, with hits kept by preference.
Cycloheximide cs: affects cycloheximide protein synthesis inhibition readout, counter-screen | cell reporter, cycloheximide protein synthesis inhibition counterscreen | max response, % | hit rate 12% among 300,000 | AID 2314; in the data active = max response mostly above about 13%, no sharp cut-off; inactive = mostly below about 14%; note: read at 38.3 µM for the half of the compounds with a filed dose; 0% is about no effect
LmPK inh: blocks Leishmania mexicana pyruvate kinase activity. hit rate 0.37% among 290,000. Potency, µM (series often up to 57.5 µM), inactives show at the top dose activity change, negative = inhibition, usual class: inhibitors. Q27686. AID 1721. purified LmPK, Kinase-Glo ATP luminescence, 1 h; active = well fitted curve in the direction sought with a large enough effect; inconclusive = small, poorly fitted or top-dose-only effect, or another doubt; inactive = no such curve, though single readings can be large; an effect the other way counts as inactive or inconclusive; note: potency is the fitted concentration of half-maximal effect; % is set by controls: 0 for no effect and ±100 for the full control effect
Target sequence (Q27686 whole entry, looked up): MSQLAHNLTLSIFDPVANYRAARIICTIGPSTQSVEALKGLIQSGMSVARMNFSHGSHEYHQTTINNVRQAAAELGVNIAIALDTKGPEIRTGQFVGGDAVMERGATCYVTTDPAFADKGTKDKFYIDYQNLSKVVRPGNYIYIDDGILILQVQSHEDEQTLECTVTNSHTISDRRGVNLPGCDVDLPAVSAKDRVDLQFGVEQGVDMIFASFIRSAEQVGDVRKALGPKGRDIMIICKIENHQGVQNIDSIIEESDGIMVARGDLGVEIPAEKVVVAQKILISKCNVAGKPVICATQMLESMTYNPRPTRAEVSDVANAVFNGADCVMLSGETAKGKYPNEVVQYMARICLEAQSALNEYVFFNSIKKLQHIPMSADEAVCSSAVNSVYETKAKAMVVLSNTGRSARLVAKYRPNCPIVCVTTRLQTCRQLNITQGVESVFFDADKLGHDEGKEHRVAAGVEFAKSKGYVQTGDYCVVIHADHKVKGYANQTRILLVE
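Screened at intermediate enzyme activity to detect both inhibitors and activators: LmPK at 0.1 nM, with a 0.5 nM enzyme column as activation reference. PEP 0.5 mM, ADP 0.1 mM; ATP detected by luminescence after 1 h.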
NS1 inh: blocks influenza NS1 protein function. Potency, µM (series often up to 46.1 µM), for inactives: at the top dose activity, positive = more growth. hit rate 0.4% among 270,000. AID 2326; note: potency is the fitted concentration of half-maximal effect; actives are rising curves; nearly all actives have a fitted effect of over 50% in size
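Read-out: OD600 growth recovery of NS1-expressing budding yeast. Cells grown overnight at 30C in -URA glucose medium, washed, resuspended and diluted 1:100 in 2% galactose assay medium, pH 6.0. Same strain lacking NS1 served as positive control.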
Shiga inhibitor: inhibitors of Shiga toxin in Vero cells; AID 2315; inhibition, % at 38.7 µM; hit rate 9.2% among 290,000; Vero cells, Shiga toxin protein synthesis inhibition reporter; in the data active = inhibition mostly above about 28%, no sharp cut-off; inactive = mostly below about 43%; note: 0% is about no effect
SARS PLP yeast: inhibitors of SARS-CoV papain-like protease in yeast | AID 485353 | S. cerevisiae expressing SARS-CoV PLpro, growth rescue | Potency, µM (titrated, usually from 32.9 µM), inactives show at the highest dose activity, positive = growth rescue, usual class: activators | hit rate 0.19% among 330,000; note: potency is the fitted concentration of half-maximal effect; 0% is about no effect; nearly all actives have a fitted effect of over 55% in size
TbPYK inhibitor: blocks Trypanosoma brucei pyruvate kinase. TbPYK enzyme, Kinase-Glo Plus ATP luminescence, 45 min. Potency, µM (highest dose often 76.8 µM), for the others: at the top dose activity, negative = inhibition, most hits filed as inhibitors. hit rate 0.12% among 410,000. AID 624173; active = well fitted curve in the direction sought with a large enough effect; inconclusive = small, poorly fitted or top-dose-only effect, or another doubt; inactive = no such curve, though single readings can be large; an effect the other way counts as inactive or inconclusive; note: potency is the fitted concentration of half-maximal effect; % is set by controls: 0 for no effect and ±100 for the full control effect; nearly all actives have a fitted effect of over 50% in size
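Luminescent Kinase-Glo Plus end-point after 45 min room-temperature reaction of T. brucei pyruvate kinase started with 130 uM ADP (final). Buffer TEA 50 mM pH 7.2 with KCl, MgCl2, BSA, Tween-20; titration-based qHTS with fitted concentration-effect curves.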
* marks the source's active call; other numbers are inactive results; i = inactive; u = inconclusive; x = not tested or not shown; [ ] = remark or other dose. Unless noted, calls come from the whole dose curve.

SMILES | Cycloheximide cs | LmPK inh | NS1 inh | Shiga inhibitor | SARS PLP yeast | TbPYK inhibitor
O=C(Nc1ccc(Br)cn1)c1cccc(C(=O)Nc2ccc(Br)cn2)c1 | 2.2 | 0.7% | -1.2% | 12.3 | -1.2% | 0.1%
c1ccc(-c2nc(CSc3nnc(-c4cccs4)o3)cs2)cc1 | -1.2 | -6.4% | -17.9% | -6.7 | -3.6% | 0.0%
CCOc1ccc(C(=O)NC(=S)Nc2ncccc2C)cc1[N+](=O)[O-] | 24.7* | 1.7% | u | 32.6* | 25.9% | -2.2%
CCCCn1c(N)c(N(CC(C)C)C(=O)c2cccc(S(=O)(=O)N3CCN(C)CC3)c2)c(=O)[nH]c1=O | x | x | x | x | -0.4% | -11.9%
Cc1nc(SCc2ccc(Cl)c(Cl)c2)n[nH]1 | 15.6* | 2.2% | -132.8% | 43.6 | -18.6% | -1.2%
CCN(CC)c1ccc(CNc2ccc3c(c2)ncn3CC)cc1 | 11.7 | -2.9% | 2.6% | 17.4 | 1.7% | 0.8%
CN(C)/N=C/c1ccc(OS(=O)(=O)c2ccccc2)cc1 | 47.1* | 3.7% | -1.1% | 63.8* | -1.5% | 2.4%
CCCc1ccc(C(=O)O/N=C(\N)c2ccccn2)cc1 | -2.1 | 15.8µM* | -105.5% | -24.8 | -13.6% | u
Cc1cc(C)cc(Cn2cc(CN3CC(N4CCCCC4)CS3(=O)=O)nn2)c1 (centres undefined) | x | x | x | x | x | 3.9%
CC1CC(C)CN(C(=O)C2CCN(C(=O)Nc3ccccc3)CC2)C1 (centres undefined) | x | x | x | x | -1.8% | -2.5%
C=CCn1c(O)c(C(C)=Nc2cccc(C(=O)O)c2)c(=O)[nH]c1=O | 29.4* | 4.5% | -2.1% | 61.9* | 0.5% | -16.2%
Cc1cccc(NC(=O)c2cc(-c3cc(C)c(C)cc3O)n[nH]2)c1 | 28.3* | -0.6% | -1.5% | 43.2* | -1.4% | -4.9%
O=C(CCC1N=C2c3ccccc3N=C(SCc3ccc(F)cc3)N2C1=O)NCc1ccco1 (centres undefined) | 18.6* | 3.5% | -5.6% | 30.4 | u | -1.3%
COc1ccc(/C=C2\CCc3ccccc3C2=O)cc1Cn1cccn1 | 40.6* | -4.0% | -58.0% | 68.6* | -21.4% | -1.5%
CCN1c2ccccc2-c2nc(SCC(=O)Nc3cccc(C(F)(F)F)c3)ncc2S1(=O)=O | x | x | x | x | x | 1.5%
N/C(=N\OC(=O)/C=C/c1ccccc1)c1ccccn1 | 20.2* | 12.6µM* | -10.3% | 30.2 | -2.0% | -26.6%
O=C(Nc1ccccc1)OC1CC2CC1C1CCCC21 (centres undefined) | 51.5* | 3.9% | -73.1% | 93.8* | -4.6% | -12.5%
FCCCOc1ccc(-c2nccc(-c3ccc(Br)cc3)n2)cc1 | 8.4 | -6.8% | -8.2% | 23.0 | -0.7% | 0.4%
COc1cc(NC(=O)c2cccc(Cl)c2)ccc1NC(=O)c1cccs1 | 16.5* | -2.6% | 3.3% | 97.7 | -0.8% | 3.9%
CCCc1ccc(S(=O)(=O)N2CCC(c3nnc(-c4cccc(C)c4)o3)CC2)cc1 | x | x | x | x | x | -25.3%
CCn1c(NCc2ccccn2)nc2ccccc21 | 21.0* | 0.1% | -3.3% | 21.1 | -26.4% | 0.6%
O=C(CSC1=NCCS1)c1ccc(Cl)cc1 | -1.1 | 3.5% | x | 16.8 | -23.1% | 0.6%
Cn1cc(-c2csc(C(O)c3ccc(F)cc3)n2)cn1 (centres undefined) | x | x | x | x | x | -2.1%
Cc1ccc(OCC(=O)NS(=O)(=O)c2ccc(Cl)cc2)cc1 | 2.2 | -12.3% | -16.3% | -32.4 | -8.3% | -14.4%
CCOC(=O)c1cc(-c2ccccc2)sc1N | 36.5* | 1.8% | -98.4% | 58.6* | 13.8% | -18.7%
SMILES | Cycloheximide cs | LmPK inh | NS1 inh | Shiga inhibitor | SARS PLP yeast | TbPYK inhibitor
Cc1cc(C)c2c(n1)SCCN2C(=O)Nc1ccc(C(=O)Nc2cc(Cl)ccc2C)cc1 | x | x | x | x | x | -4.2%[15.4 µM]
COc1cc(C(=O)NCC(c2cccs2)S(=O)(=O)c2cccs2)cc(OC)c1OC (centres undefined) | x | x | x | x | x | -0.8%
Cc1occc1C(=O)NNC(=S)Nc1ccccc1 | 35.0* | -24.9% | 6.4% | 76.6* | -3.0% | -18.6%
Clc1ccc(SCCCCN2CCNCC2)cc1 | 39.4* | -1.5% | u | 65.0 | -22.0% | 15.3%
Cc1ncc([N+](=O)[O-])n1CC(=O)Nc1ccc(F)cc1F | 2.5 | -2.5% | 3.5% | 26.0 | -1.8% | -5.3%
O=C1CCCC2=C1Sc1ccc(Cl)cc1N2 | 11.6 | 4.9% | -41.8% | 13.5 | -14.4% | -2.0%
O=C(COc1ccccc1)Nc1ccc(S(=O)(=O)NCc2ccco2)cc1 | 0.5 | 5.9% | -5.2% | 19.1 | 6.3% | 0.0%
Cn1c(N)c(C(=O)COC(=O)Cc2ccc(Cl)cc2)c(=O)n(C)c1=O | x | x | x | x | 1.7% | 0.3%
COc1ccc(CNC(=O)Nc2cccc(Cl)c2)cc1 | 42.8* | -0.1% | 1.0% | 46.3* | 4.9% | 5.9%
O=C(NC(=S)Nc1ccc(N2CCCCC2)cc1)c1ccco1 | 39.1* | -3.0% | -0.6% | 91.6* | -2.1% | 1.0%
O=C(Nc1ccc(Cl)cc1)N(C1=NCCC1)c1ccc(OC(F)F)cc1 | 40.9* | 2.2% | 20.4% | 74.5* | -13.1% | -2.9%
COc1ccc(C2=Nn3c(nnc3-c3ccccc3OC)SC2)cc1 | -11.7 | x | x | -2.5 | x | x
N#CC(OC(=O)c1ccccc1)c1ccccc1 (centres undefined) | x | x | x | x | x | 0.1%
N#CCC(=N)N1CCN(c2ccccc2)CC1 | 13.0 | -1.5% | -0.2% | 53.0* | -4.6% | 1.2%
Cc1cc(OCc2ccc([N+](=O)[O-])cc2)c2c3c(c(=O)oc2c1)CCCC3 | -3.6 | -1.9% | 5.2% | -4.7 | -0.7% | 4.1%
O=S(=O)(Cc1nc2ccccc2s1)c1ccccc1 | 27.4* | -13.9% | -5.0% | 51.9* | -2.1% | -3.6%
COc1cccc(C(=O)OCC(=O)c2ccc(Br)s2)c1 | 52.9* | -7.8% | -10.8% | 88.3* | -4.6% | 0.3%
COc1ccc(-c2nnc(SCc3c(C)noc3C)o2)cc1 | 27.2* | -2.6% | x | 68.4* | -6.7% | -7.0%
CCOc1ccc(C(=O)/C=C/c2cn(CN3CCN(C)CC3)c3ccccc23)cc1 | 30.6* | 0.8% | -30.5% | 60.6* | -5.9% | -1.1%
O=C1c2ccccc2C(=O)c2cc(S(=O)(=O)Nc3cccc4cccnc34)ccc21 | 6.8 | x | x | 16.7 | x | x
CCOC(=O)c1cc2c(=O)n3ccccc3nc2n(CCOC)c1=NC(=O)c1c(-c2ccccc2Cl)noc1C | x | x | x | x | x | 2.9%
COc1ccccc1Oc1ccc(Oc2ccccc2OC)cc1 | 40.8* | 1.2% | x | 44.6 | -1.3% | -2.2%
O=C(COC(=O)c1ccco1)Nc1ccc2c(c1)OCCO2 | 56.2* | -14.0% | -12.0% | 79.3* | -2.8% | 3.9%
COc1ccc(N2CCN(CCNC(=O)C3CCN(S(=O)(=O)c4cccs4)CC3)CC2)cc1 | -2.0 | 6.4% | -4.6% | -6.4 | -1.9% | 2.2%
Cc1cc(C)cc(NC(=O)CCc2c(C)nn(-c3ccc(N4CCCCC4)nn3)c2C)c1 | 48.2* | -0.5% | 0.5% | 50.6* | -3.0% | 1.4%
O=C(N/N=C/c1cc2c(cc1Br)OCO2)c1ccccn1 | 42.8* | u | -7.3% | 54.6* | -1.2% | -5.9%
CC(C)(CN1CCN(C(c2ccccc2)c2ccccc2)CC1)NS(=O)(=O)c1ccccc1 | -1.1 | 0.3% | -17.0% | 11.8 | -8.1% | 1.6%
CCCCCc1ccc(-c2ccc(C(=O)Oc3ccc(C(=O)OC)cc3)cc2)nc1 | x | x | x | x | x | 0.0%
